Each structure is given as a SMILES string. Results filed as inconclusive are left out. A number with no mark means an inactive call. Active and inactive are the calls of the source. Calls come from the whole dose curve; as a rule, active = well fitted activation curve with a large enough effect; inconclusive = small, poorly fitted or top-dose-only effect; inactive = no such curve, though single readings can be large or run the other way.

Sequence of Relaxin receptor 2 (Homo sapiens) (Q8WXD0 whole entry, looked up): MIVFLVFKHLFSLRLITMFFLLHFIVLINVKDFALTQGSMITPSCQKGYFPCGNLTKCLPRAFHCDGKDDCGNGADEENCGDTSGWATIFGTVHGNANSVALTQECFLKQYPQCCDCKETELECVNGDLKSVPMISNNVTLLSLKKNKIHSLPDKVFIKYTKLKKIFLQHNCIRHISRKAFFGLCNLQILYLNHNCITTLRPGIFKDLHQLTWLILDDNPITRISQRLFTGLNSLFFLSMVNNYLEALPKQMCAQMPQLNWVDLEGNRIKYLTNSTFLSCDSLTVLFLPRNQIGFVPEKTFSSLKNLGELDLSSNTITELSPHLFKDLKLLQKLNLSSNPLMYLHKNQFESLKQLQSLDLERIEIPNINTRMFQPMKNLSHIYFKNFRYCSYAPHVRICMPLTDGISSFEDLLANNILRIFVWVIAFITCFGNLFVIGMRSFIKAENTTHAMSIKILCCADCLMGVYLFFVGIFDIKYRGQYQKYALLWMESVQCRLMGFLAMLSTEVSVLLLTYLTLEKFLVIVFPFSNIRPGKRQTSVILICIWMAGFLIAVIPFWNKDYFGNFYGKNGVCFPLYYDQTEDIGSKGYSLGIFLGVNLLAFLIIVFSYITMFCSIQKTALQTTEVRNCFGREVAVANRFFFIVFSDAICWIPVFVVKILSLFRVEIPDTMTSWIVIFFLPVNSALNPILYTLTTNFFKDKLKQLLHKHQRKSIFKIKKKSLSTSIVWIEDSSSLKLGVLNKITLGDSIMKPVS

The target in this assay is Relaxin receptor 2 (Homo sapiens) (UniProt Q8WXD0). Put plainly: qHTS Assay for Agonists of the Relaxin Receptor RXFP1: RXFP2 SAR. The settings on record: HEK293 RXFP2 cAMP TR-FRET agonist, 30 min; series mostly up to 78.1 µM; activation: at the top concentration. The source says:
The relaxin hormone is involved in the variety of biological functions in normal tissues and diseases. The role of relaxin is well-established in female reproduction and parturition, mammary gland and endometrial development, maintenance of myometrial quiescence during pregnancy. Relaxin signaling through its G protein-coupled receptor (GPCR) RXFP1 results in ECM remodeling through regulation of collagen deposition, cell invasiveness, proliferation and overall tissue homeostasis. […] Recombinant human relaxin (rhRlx) is currently being tested in clinical trials as a protective agent in congestive heart failure, in treating severe preeclampsia, and as an anti-fibrotic agent in systemic sclerosis. Upon relaxin binding RXFP1 activation leads to the activation of adenylate cyclase (AC) via Gs. cAMP will activate PKA, which phosphorylates many signaling proteins. Thus, detection of cAMP increase is an easy and reliable indication of relaxin receptor activation. To screen for agonists of the relaxin receptor, a HEK293T cell line stably transfected with RXFP1 was used. RXFP1 activation was assayed by changes in cAMP levels as detected with a time-resolved fluorescence energy transfer (TR-FRET) cAMP detection kit. This assay measures activation of a cell expressing RXFP2, another GPCR targeted by relaxin, to determine the selectivity of compounds for RXFP1. NIH Chemical Genomics Center [NCGC] NIH Molecular Libraries Probe Production Centers Network [MLPCN] MLPCN Grant: R03 MH085705-01A1 Assay Submitter (PI): Alexander Agoulnik
This is a cell-based assay for cAMP second messenger response to screen for agonists of the RXFP2 receptor. The assay was conducted in the presence of a PDE4 inhibitor (Ro 20174). The cells were lysed and the cAMP levels were measured with a TR-FRET cAMP kit. Presence of cAMP in the cell lysate disrupts binding between the cryptate-labeled anti-cAMP and d2-labeled cAMP pair, leading to a decrease in the TR-FRET signal. Data were normalized to the controls for basal activity (buffer only) and 100% activity (29 nM porcine relaxin). The EC50 values were determined from concentration-response data modeled with the standard Hill equation 1536-well assay protocol for the HEK293 RXFP2 cAMP assay: (1) Add 3 ul HEK293 RXFP2 cell culture. 2000 cells/well in DMEM/F12, 10% FBS, 1x Pen/Strep (dispensed offline with MultiDrop Combi). (2) Incubate 16-24 hr at 37C, 5% CO2. (3) Add 1 ul 400uM Ro20174 in DPBS, 0.05% BSA, 0.005% Tween 20. (3) Add 23 nl compounds in DMSO solution. Final concentration was 0.5 - 58 uM. (4) Incubate 30 min at 37C, 5% CO2. (5) Add 1 ul cAMP-d2 in lysis buffer (HTRF cAMP HiRange kit, CisBio). (6) Add 1 ul anti-cAMP antibody-cryptate in lysis buffer (HTRF cAMP HiRange kit, CisBio). (7) Incubate 30 min at room temperature. (6) Detect the assay plate in a ViewLux plate reader (PerkinElmer) with Ex=320 nm, Em1=615 nm and Em2=665 nm. Keywords: relaxin, RXFP1, RXFP2, G-protein coupled receptor, cAMP, agonist, high throughput screening, MLSMR, MLSCN, NIH Roadmap, qHTS and NCGC
In general terms: Quantitative high-throughput screening tests each substance at several concentrations.
With `COCCOc1ccccc1C(=O)Nc1cccc(C(F)(F)F)c1`, the “activation” value was 24.6%.

For the compound `O=C(Nc1ccccc1)c1ccccc1NC(=O)C1CCCCC1`, the “activation” value is 7.12%.

For the compound `COc1ccccc1C(=O)Nc1ccccc1C(=O)N(C)c1cccc(C(F)(F)F)c1`, the “activation” value is 3.35%.

On to `CC(C)Oc1ccccc1C(=O)Nc1ccccc1C(=O)Nc1cccc(C(F)(F)F)c1`, for which the “activation” value was 22.3%.

Turning to `O=C(NCc1ccco1)c1ccccc1NC(=O)c1ccccc1NC(=O)C1CCCCC1`, the “activation” value is -5.35%.

`COc1ccccc1C(=O)Nc1ccccc1C(=O)Nc1cccc(S(=O)(=O)C(F)(F)F)c1`: the “activation” value was 24.1%.

In the case of `O=C(Nc1cccc(Cl)c1)c1ccccc1NC(=O)C1CCCCC1`, the “activation” value was 10.8%.

With `COc1cccc(OC)c1C(=O)Nc1ccccc1C(=O)Nc1cccc(C(F)(F)F)c1`, the “activation” value is 3.96%.

As for `CCSc1ccccc1C(=O)Nc1ccccc1C(=O)Nc1cccc(S(=O)(=O)C(F)(F)F)c1`, the “activation” value was 13.1%.

In the case of `O=C(Nc1cccc(Br)c1)c1ccccc1NC(=O)C1CCCCC1`, the “activation” value is 13.2%.

`O=C(Nc1cccc(C(F)(F)F)c1)c1ccccc1NC(=O)C1CCCCCC1`: the “activation” value was 2.09%.

On to `O=C(NCc1cccc(C(F)(F)F)c1)c1ccccc1NC(=O)C1CCCCC1`, for which the “activation” value is 2.63%.

Turning to `CCOc1ccccc1C(=O)Nc1ccccc1C(=O)Nc1cccc(C(F)(F)F)c1`, the Potency is 9.4 µM (active).

Regarding `CCOc1ccccc1C(=O)Nc1ccccc1CNc1cccc(S(=O)(=O)C(F)(F)F)c1`, the “activation” value was 7.61%.

With `COc1ccccc1-c1ccccc1C(=O)Nc1cccc(C(F)(F)F)c1`, the “activation” value is 2.22%.

Turning to `COc1ccccc1C(=O)Nc1ccc(C(=O)Nc2cccc(C(F)(F)F)c2)cc1`, the “activation” value is -6.5%.

As for `O=C(Nc1cccc(SC(F)(F)F)c1)c1ccccc1NC(=O)C1CCCCC1`, the “activation” value was 18.3%.

As for `COc1cccc(NC(=O)c2ccccc2NC(=O)C2CCCCC2)c1`, the “activation” value was 7.76%.

`O=C(Nc1cccc(C(F)(F)F)c1)c1ccccc1NC(=O)C1CC1`: the “activation” value was 10.8%.

On to `O=C(Nc1cccc(S(=O)(=O)C(F)(F)F)c1)c1ccccc1NC(=O)c1ccccc1OCC(F)(F)F`, for which the “activation” value was 14%.

With `CN(C)CCOc1ccccc1C(=O)Nc1ccccc1C(=O)Nc1cccc(C(F)(F)F)c1`, the “activation” value was -1.72%.

For `Cc1ccccc1NC(=O)c1ccccc1NC(=O)C1CCCCC1`, the “activation” value was 8.27%.

Take `CC(C)(C)c1cccc(NC(=O)c2ccccc2NC(=O)C2CCCCC2)c1`: the “activation” value was 7.45%.

For the compound `O=C(Nc1cccc(C(F)(F)F)c1)c1ccccc1NC(=O)C1CCC1`, the “activation” value is 8.34%.

In the case of `O=C(Nc1cccc(C(F)(F)F)c1)c1ccccc1NC(=O)C1CCCC1`, the “activation” value is -2.45%.

Turning to `O=C(Nc1cccc(-c2ccccc2)c1)c1ccccc1NC(=O)C1CCCCC1`, the “activation” value was -4.81%.

For `COc1ccccc1C(=O)N(C)c1ccccc1C(=O)N(C)c1cccc(C(F)(F)F)c1`, the “activation” value is 0.69%.

For the compound `COCCOc1ccccc1C(=O)Nc1ccccc1C(=O)Nc1cccc(C(F)(F)F)c1`, the Potency is 5.29 µM (active).

For `CCOc1ccccc1C(=O)Nc1cnccc1C(=O)Nc1cccc(S(=O)(=O)C(F)(F)F)c1`, the “activation” value was 26.4%.

On to `Cc1cccc(NC(=O)c2ccccc2NC(=O)C2CCCCC2)c1`, for which the “activation” value was 4.49%.

For the compound `CCOc1ccccc1S(=O)(=O)Nc1ccccc1C(=O)Nc1cccc(S(=O)(=O)C(F)(F)F)c1`, the “activation” value is -7.45%.

Take `CCOc1ccccc1-c1nc2c(C(=O)Nc3cccc(S(=O)(=O)C(F)(F)F)c3)cccc2[nH]1`: the “activation” value is 3.33%.

As to `Cc1ccc(NC(=O)c2ccccc2NC(=O)C2CCCCC2)cc1`, the “activation” value was 9.53%.

Regarding `O=C(Nc1cccc(-c2ccccc2C(F)(F)F)c1)c1ccccc1NC(=O)C1CCCCC1`, the “activation” value is 14.2%.

Turning to `O=C(Nc1cccc(-c2cccc(C(F)(F)F)c2)c1)c1ccccc1NC(=O)C1CCCCC1`, the “activation” value was 13.4%.

Turning to `O=C(Nc1ccccc1C(=O)Nc1cccc(C(F)(F)F)c1)c1cccnc1`, the “activation” value was -3.42%.

As for `CCOc1ccccc1C(=O)Nc1ncccc1C(=O)Nc1cccc(S(=O)(=O)C(F)(F)F)c1`, the “activation” value is 15.6%.

Take `O=C(Nc1cccc(C(F)(F)F)c1)c1ccccc1NC(=O)C1CCCCC1`: the “activation” value was 8.74%.

`COc1cccc(C(=O)Nc2ccccc2C(=O)Nc2cccc(C(F)(F)F)c2)c1`: the “activation” value was 17.9%.

For the compound `O=C(Cc1ccccc1)Nc1ccccc1C(=O)Nc1cccc(C(F)(F)F)c1`, the “activation” value was 10.8%.

(Values after PubChem BioAssay AID602258 (National Center for Advancing Translational Sciences (NCATS), 2012).)
